PubChem BioAssay AID1159580 (chemical genetic matrix, 2015)
Among all 5,500 compounds or so, about 2,000 (36%) were called active. About 18% were inconclusive and are not listed. Cut-off read from the data, not from the text of the source: active = normalized growth mostly below about 0.91 (no sharp cut-off); inconclusive = no clear call, values can overlap the other calls; inactive = mostly above about 0.92. The list shows a part of the results.

Test: chemical genetic growth profiling, strain panel (AID 1159580);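 note: tested at 20 µM; growth read once vehicle control cultures reached saturation at 30 °C; 1 = growth at the plate median or of vehicle wells; lower values mean less growth of the strain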
Settings: growth OD
[1] = S. cerevisiae deletion strains, locus YDL101C, strain DUN1, active compounds read low
[2] = S. cerevisiae deletion strains, locus YHR030C, strain SLT2, active compounds read low

Measured: normalized growth

CC(=O)c1ccc(N2C(=O)CSCC2=O)cc1
inactive: S. cerevisiae deletion strains, locus YAL013W, strain DEP1, active compounds read low 0.999 | S. cerevisiae deletion strains, locus YBR229C, strain ROT2, active compounds read low 0.999 | [1] 1.01 | S. cerevisiae deletion strains, locus YDL134C, strain PPH21, active compounds read low 0.977 | S. cerevisiae deletion strains, locus YDR150W, strain NUM1, active compounds read low 0.984 | S. cerevisiae deletion strains, locus YEL061C, strain CIN8, active compounds read low 1.02 | S. cerevisiae deletion strains, locus YGR078C, strain PAC10, active compounds read low 1 | S. cerevisiae deletion strains, locus YGR229C, strain SMI1, active compounds read low 0.972 | [2] 1.02 | S. cerevisiae deletion strains, locus YHR087W, strain rtc3, active compounds read low 1 | S. cerevisiae deletion strains, locus YJR043C, strain POL32, active compounds read low 0.991 | S. cerevisiae deletion strains, locus YJR075W, strain HOC1, active compounds read low 1.02 | S. cerevisiae deletion strains, locus YLR039C, strain RIC1, active compounds read low 0.962 | S. cerevisiae deletion strains, locus YLR058C, strain SHM2 (second series), active compounds read low 0.999 | S. cerevisiae deletion strains, locus YLR085C, strain ARP6, active compounds read low 1.04 | S. cerevisiae deletion strains, locus YLR262C, strain YPT6, active compounds read low 0.912 | S. cerevisiae deletion strains, locus YML094W, strain GIM5, active compounds read low 1.03 | S. cerevisiae deletion strains, locus YMR219W, strain ESC1, active compounds read low 0.994 | S. cerevisiae deletion strains, locus YMR263W, strain SAP30, active compounds read low 0.999 | S. cerevisiae deletion strains, locus YMR307W, strain GAS1, active compounds read low 1.11 | S. cerevisiae deletion strains, locus YNL153C, strain GIM3, active compounds read low 1.01 | S. cerevisiae deletion strains, locus YNL298W, strain CLA4 (second series), active compounds read low 0.992 | S. cerevisiae deletion strains, locus YNL322C, strain KRE1, active compounds read low 0.988 | S. cerevisiae deletion strains, locus YNR030W, strain Alg12, active compounds read low 0.996 | S. cerevisiae deletion strains, locus YPL055C, strain LGE1, active compounds read low 1.02 | S. cerevisiae deletion strains, locus YPL241C, strain CIN2, active compounds read low 0.983 | S. cerevisiae deletion strains, locus YPR135W, strain CTF4, active compounds read low 0.99 | S. cerevisiae strains, strain wild type, active compounds read low 0.97

CC1=CC(=O)N(c2ccc(F)c(Cl)c2)C1=O
active: [1] 0.76 | S. cerevisiae deletion strains, locus YDL214C, strain PRR2, active compounds read low 0.345 | S. cerevisiae deletion strains, locus YDR477W, strain SNF1, active compounds read low 0.376 | S. cerevisiae deletion strains, locus YER123W, strain YCK3, active compounds read low 0.243 | S. cerevisiae deletion strains, locus YER133W, strain GLC7, active compounds read low 0.371 | S. cerevisiae deletion strains, locus YFR019W, strain FAB1, active compounds read low 0.443 | S. cerevisiae deletion strains, locus YGR040W, strain KSS1, active compounds read low 0.461 | S. cerevisiae deletion strains, locus YGR052W, strain FMP48, active compounds read low 0.387 | S. cerevisiae deletion strains, locus YGR092W, strain DBF2, active compounds read low 0.335 | [2] 0.173 | S. cerevisiae deletion strains, locus YHR079C, strain IRE1, active compounds read low 0.195 | S. cerevisiae deletion strains, locus YHR082C, strain KSP1, active compounds read low 0.235 | S. cerevisiae deletion strains, locus YHR205W, strain SCH9, active compounds read low 0.395 | S. cerevisiae deletion strains, locus YJL095W, strain BCK1, active compounds read low 0.168 | S. cerevisiae deletion strains, locus YJL157C, strain FAR1, active compounds read low 0.377 | S. cerevisiae deletion strains, locus YJR066W, strain TOR1 (second series), active compounds read low 0.219 | S. cerevisiae deletion strains, locus YJR066W, strain TOR1, active compounds read low 0.166 | S. cerevisiae deletion strains, locus YKL048C, strain ELM1, active compounds read low 0.474 | S. cerevisiae deletion strains, locus YKL067W, strain YNK1, active compounds read low 0.347 | S. cerevisiae deletion strains, locus YKL101W, strain HSL1, active compounds read low 0.386 | S. cerevisiae deletion strains, locus YKL203C, strain TOR2, active compounds read low 0.506 | S. cerevisiae deletion strains, locus YLR113W, strain HOG1, active compounds read low 0.335 | S. cerevisiae deletion strains, locus YLR133W, strain CKI1, active compounds read low 0.457 | S. cerevisiae deletion strains, locus YLR403W, strain SFP1, active compounds read low 0.404 | S. cerevisiae deletion strains, locus YML070W, strain DAK1, active compounds read low 0.274 | S. cerevisiae deletion strains, locus YMR205C, strain PFK2 (second series), active compounds read low 0.407 | S. cerevisiae deletion strains, locus YNL020C, strain ARK1, active compounds read low 0.477 | S. cerevisiae deletion strains, locus YNL183C, strain NPR1, active compounds read low 0.156 | S. cerevisiae deletion strains, locus YNL307C, strain MCK1 (second series), active compounds read low 0.34 | S. cerevisiae deletion strains, locus YOL136C, strain PFK27, active compounds read low 0.335 | S. cerevisiae deletion strains, locus YOR061W, strain CKA2, active compounds read low 0.549 | S. cerevisiae deletion strains, locus YOR119C, strain RIO1, active compounds read low 0.524 | S. cerevisiae deletion strains, locus YOR231W, strain MKK1, active compounds read low 0.225 | S. cerevisiae deletion strains, locus YPL031C, strain PHO85, active compounds read low 0.233 | S. cerevisiae deletion strains, locus YPL153C, strain RAD53, active compounds read low 0.398 | S. cerevisiae deletion strains, locus YPL204W, strain HRR25, active compounds read low 0.455 | S. cerevisiae deletion strains, locus YPL256C, strain CLN2, active compounds read low 0.206
inactive: S. cerevisiae deletion strains, locus YAR019C, strain CDC15, active compounds read low 0.966 | S. cerevisiae deletion strains, locus YBL105C, strain PKC1, active compounds read low 0.974 | S. cerevisiae deletion strains, locus YBR135W, strain CKS1, active compounds read low 0.964 | S. cerevisiae deletion strains, locus YBR136W, strain MEC1, active compounds read low 0.971 | S. cerevisiae deletion strains, locus YBR160W, strain CDC28, active compounds read low 0.975 | S. cerevisiae deletion strains, locus YDL017W, strain CDC7, active compounds read low 0.966 | S. cerevisiae deletion strains, locus YDL028C, strain MPS1, active compounds read low 0.976 | S. cerevisiae deletion strains, locus YDL108W, strain KIN28, active compounds read low 0.979 | S. cerevisiae deletion strains, locus YDL132W, strain cdc53, active compounds read low 0.986 | S. cerevisiae deletion strains, locus YDR052C, strain DBF4, active compounds read low 0.978 | S. cerevisiae deletion strains, locus YDR054C, strain cdc34, active compounds read low 0.983 | S. cerevisiae deletion strains, locus YDR226W, strain ADK1, active compounds read low 0.97 | S. cerevisiae deletion strains, locus YFL009W, strain cdc4, active compounds read low 0.974 | S. cerevisiae deletion strains, locus YFL029C, strain CAK1, active compounds read low 0.96 | S. cerevisiae deletion strains, locus YFR003C, strain YPI1, active compounds read low 0.975 | S. cerevisiae deletion strains, locus YFR028C, strain CDC14, active compounds read low 0.967 | S. cerevisiae deletion strains, locus YIL147C, strain SLN1, active compounds read low 0.975 | S. cerevisiae deletion strains, locus YJL128C, strain PBS2, active compounds read low 0.953 | S. cerevisiae deletion strains, locus YJR016C, strain ILV3, active compounds read low 0.987 | S. cerevisiae deletion strains, locus YKL193C, strain SDS22, active compounds read low 0.974 | S. cerevisiae deletion strains, locus YMR001C, strain CDC5, active compounds read low 0.962 | S. cerevisiae deletion strains, locus YMR277W, strain FCP1, active compounds read low 0.973 | S. cerevisiae deletion strains, locus YNL006W, strain LST8, active compounds read low 0.982 | S. cerevisiae deletion strains, locus YNL161W, strain CBK1, active compounds read low 0.963 | S. cerevisiae deletion strains, locus YNL207W, strain RIO2, active compounds read low 0.973 | S. cerevisiae deletion strains, locus YNL222W, strain SSU72, active compounds read low 0.973 | S. cerevisiae deletion strains, locus YOL078W, strain AVO1, active compounds read low 0.966 | S. cerevisiae deletion strains, locus YOR329C, strain SCD5, active compounds read low 0.98 | S. cerevisiae deletion strains, locus YPL209C, strain IPL1, active compounds read low 0.964 | S. cerevisiae deletion strains, locus YPR025C, strain CCL1, active compounds read low 0.97 | S. cerevisiae deletion strains, locus YPR106W, strain ISR1, active compounds read low 0.974 | S. cerevisiae deletion strains, locus YPR111W, strain DBF20, active compounds read low 0.976 | S. cerevisiae deletion strains, strain NNK1, active compounds read low 0.973 | S. cerevisiae deletion strains, strain TSCII, active compounds read low 0.966
